Inconclusive results are not listed. Unmarked numbers belong to inactive results. The source made the active and inactive calls. Calls come from the whole dose curve; as a rule, active = well fitted inhibition curve with a large enough effect; inconclusive = small, poorly fitted or top-dose-only effect; inactive = flat fitted curve, though single readings scatter.

The test system of assay [1] is CRL-7250. Nature of the assay: Cytotoxic Profiling of Annotated Libraries Using Quantitative High-Throughput Screening (AID 1296008). For max response: % is set by controls: 0 for no effect and ±100 for the full control effect. Note: potency is the fitted concentration of half-maximal effect. The note with it: Five cell lines viability, CellTiter-Glo ATP luminescence, 48-72 h; max response: active compounds read low. In outline:
(§1)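 Cells exposed to compounds for 48 or 72 hr at 37 degrees Celsius. Viability read as ATP-coupled luminescence with CellTiter-Glo after 10 min at room temperature.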
A general note: Cellular ATP, detected with luciferase, serves as a proxy for viable cell number.

Assay [2] concerns HEK293. The assay is described as above. The conditions noted are these: Five cell lines viability, CellTiter-Glo ATP luminescence, 48-72 h; max response: active compounds read low. In a few lines:
as §1

For assay [3], the system named is HaCat. Described as above. The note with it: Five cell lines viability, CellTiter-Glo ATP luminescence, 48-72 h; max response: active compounds read low. In outline:
as §1

For assay [4], the system named is KB-3-1. Described as above. The conditions noted are these: Five cell lines viability, CellTiter-Glo ATP luminescence, 48-72 h; max response: active compounds read low. In outline: as §1
Assay [5] relates to NIH3T3. The description is as above. The note with it: Five cell lines viability, CellTiter-Glo ATP luminescence, 48-72 h; max response: active compounds read low. In a few lines: as §1
Assay [6] has as its system HACAT. Nature of the assay: qHTS assay to identify novel small-molecules to repurpose for Merkel cell carcinoma treatment (AID 1296009). The note with it: MCC and control cell lines, CellTiter-Glo viability, 72 h; at 44.8 µM (top of the series) unless noted. In outline: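 CellTiter-Glo luminescence after 72 hr compound exposure at 37 degree celsius gave cell viability. Libraries NPC and MIPE were run as 8- and 11-point dose responses; RLUs normalized to DMSO (negative) and no-cell (cytotoxicity) controls.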
Background: qHTS replaces the single test concentration by a dilution series.
Note: nearly all actives have a fitted effect of over 60% in size.

Regarding `CC(C)(C)C(=O)OCOC(=O)C1N2C(=O)CC2S(=O)(=O)C1(C)C` (centres undefined), the max response in assay [1] is -2.99%; in assay [4] it was -11.8%; in assay [5], 2.05%. Also, the compound was classed as inactive in assay [2], in assay [3] and in assay [6].
With `NC(=O)NS(=O)(=O)c1ccc(Cl)cc1`, the compound was called inactive in assay [1]. For the same compound, the max response in assay [2] was -19.3%; in assay [3] it was 0.84%; in assay [5], -2.72%.
On to `Cn1c(=O)c2c(ncn2CC(=O)O)n(C)c1=O`, for which the max response in assay [1] is -0.788%; in assay [2], -8.26%; in assay [3], -42.3%. The result in assay [5] was inactive.
As to `O=C(O)Cn1c(=O)n(Cc2ccc(Br)cc2F)c(=O)c2ccc(Cl)cc21`, the compound was called inactive in assay [1], in assay [2] and in assay [5]. Moreover, the max response in assay [3] is 0.662%.
For `CCN1CCN(C(=O)N[C@@H](C(=O)N[C@@H]2C(=O)N3[C@@H]2SC(C)(C)[C@H]3C(=O)O)c2ccccc2)C(=O)C1=O`, the call in assay [1], in assay [3] and in assay [6] was inactive. Further, the max response in assay [2] was -1.44%; in assay [4], -9.16%; in assay [5] it was 2.03%.
In the case of `CC[C@@]1(O)C(=O)OCc2c1cc1n(c2=O)Cc2c-1nc1ccccc1c2/C=N/OC(C)(C)C`, the Potency in assay [1] is 1190 nM (active); in assay [2], 21.1 nM (active); in assay [3], 42.2 nM (active); in assay [5], 266 nM (active).
Regarding `OC1(c2ccccc2)CCNCC1`, the max response was 0.914% in assay [1], 1.58% in assay [2] and -1.01% in assay [3]. In addition, the compound was called inactive in assay [5].
For the compound `Cc1ccc2c(Cl)cc(Cl)c(O)c2n1`, the max response in assay [1] is -1.98%; in assay [2] it was -23.5%; in assay [3] it was -10%; in assay [5], 2.93%.
Turning to `O=[N+]([O-])c1nccn1CO[C@@H](CO)[C@H](O)CO`, the max response in assay [1] was -17.9%; in assay [2], 4%; in assay [4], 2.05%. Besides, the outcome in assay [3] and in assay [6] was inactive.
Take `O=C(O)C(=O)Nc1cccc(-c2nn[nH]n2)c1`: the max response was -0.0138% in assay [1] and -5.35% in assay [3]. Moreover, the result in assay [2] and in assay [5] was inactive.
Consider `Nc1ccc(C(=O)N2CC3CC(CN(Cc4ccccc4)C3)C2)cc1`, for which the max response in assay [1] was -9.41%; in assay [3], 3.27%. Moreover, the compound was called inactive in assay [2] and in assay [5].
Turning to `O=C1NC(c2ccccc2)(c2ccccc2)C(=O)N1COP(=O)(O)O`, the result in assay [1], in assay [2] and in assay [5] was inactive. Also, the max response in assay [3] is -3.47%.
Consider `CCOC(=O)C(=O)CCCCCCl`, for which the result in assay [1] and in assay [5] was inactive. The max response in assay [2] was -7.06%; in assay [3] it was -12.5%.
For `[O-][n+]1cccc(/C(Cl)=N/OC[C@@H](O)CN2CCCCC2)c1`, the max response was 4.98% in assay [1], -1.36% in assay [2], 2.38% in assay [3] and 0.672% in assay [5].
For `Cc1sccc1Br` the same measures were -9.55%, -4.49%, 1.43% and -2.8%.
For `C1N2CN3CN1CN(C2)C3`, the result in assay [1] and in assay [2] was inactive. Moreover, the values for the max response in assay [3] and in assay [5] were -1.63% and -2.39%, respectively.
`CCOC(=O)Oc1ccc(CCNC(=O)[C@H](CCSC)NC(C)=O)cc1OC(=O)OCC`: the compound was classed as inactive in assay [1] and in assay [5]. Moreover, the values for the max response in assay [2] and in assay [3] were -13% and -20.7%, respectively.
For `CC(=O)Nc1c(I)c(NC(C)=O)c(I)c(C(=O)O)c1I`, the max response in assay [1] was 2.5%; in assay [2] it was 2.17%; in assay [4], -3.56%; in assay [5] it was 4.63%. The compound was called inactive in assay [3] and in assay [6].
Consider `C[C@H]1NCc2cc(-c3ccc4c(=O)c(C(=O)O)cn(C5CC5)c4c3OC(F)F)ccc21`, for which the max response in assay [1] was -16.7%; in assay [2] it was -17.6%; in assay [3], -3.8%; in assay [5], 3.52%.
As to `COc1ccccc1OCC1CNC(=O)O1` (centres undefined), the max response was -7.57% in assay [1], 2.95% in assay [2] and -20.6% in assay [3]. Moreover, the call in assay [5] was inactive.
The matching figures for `Cc1cc(=O)oc2cc(O[C@@H]3SC[C@@H](O)[C@H](O)[C@H]3O)ccc12`: -1.48%, -8.77%, 4.75% and “inactive”.
Regarding `CCCOc1ccc2c(c1)CC[C@@H]1[C@@H]2CC[C@]2(C)C(OC)CC[C@@H]12` (some centres undefined), the max response in assay [1] is -5.35%; in assay [2], -6.37%; in assay [3] it was 2.29%; in assay [5], 0.167%.
Regarding `COc1cc(C=O)ccc1O`, the max response in assay [1] is -1.68%; in assay [2] it was -1.3%; in assay [4] it was -6.73%; in assay [5], -0.279%. Also, the result in assay [3] and in assay [6] was inactive.
Take `Cc1cc2nc3ccc(=[N+](C)C)cc-3sc2cc1N`: the Potency is 9440 nM (active) in assay [1], 422 nM (active) in assay [2], 6680 nM (active) in assay [3] and 10600 nM (active) in assay [5].
Consider `O=c1[nH]c(=O)n([C@H]2O[C@H](CO)[C@@H](O)[C@@H]2O)cc1/C=C\Br`, for which the max response in assay [1] is -8.24%; in assay [3], 4.03%; in assay [5] it was -0.191%. Moreover, in assay [2], the result was inactive.
